# Data published in PubChem BioAssay (Tox21).
# Inconclusive results are not listed. Entries that show only a call come without a potency. The source made the active and inactive calls. Calls follow the shape of the full dose curve.
# Target: Acetylcholinesterase (Homo sapiens) (UniProt P22303)
# Experiment: Acetylcholinesterase (AChE) small molecule antagonists: colormetric cell-based qHTS assay (AID 1347395); also: nearly all actives have a fitted effect of over 30% in size
# Details: SH-SY5Y cells AChE activity, colorimetric (Ellman); series mostly up to 115 µM
# Procedure, shortened: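 SH-SY5Y cells attached overnight, exposed to compound 30 min at 37 C, then given DTNB/acetylthiocholine; after 90 min at 37 C, colorimetric thiocholine read gives cellular AChE activity.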
# Potency is read from the fitted curve at half-maximal effect.
# Acetylcholinesterase (Homo sapiens), sequence (P22303 whole entry, looked up): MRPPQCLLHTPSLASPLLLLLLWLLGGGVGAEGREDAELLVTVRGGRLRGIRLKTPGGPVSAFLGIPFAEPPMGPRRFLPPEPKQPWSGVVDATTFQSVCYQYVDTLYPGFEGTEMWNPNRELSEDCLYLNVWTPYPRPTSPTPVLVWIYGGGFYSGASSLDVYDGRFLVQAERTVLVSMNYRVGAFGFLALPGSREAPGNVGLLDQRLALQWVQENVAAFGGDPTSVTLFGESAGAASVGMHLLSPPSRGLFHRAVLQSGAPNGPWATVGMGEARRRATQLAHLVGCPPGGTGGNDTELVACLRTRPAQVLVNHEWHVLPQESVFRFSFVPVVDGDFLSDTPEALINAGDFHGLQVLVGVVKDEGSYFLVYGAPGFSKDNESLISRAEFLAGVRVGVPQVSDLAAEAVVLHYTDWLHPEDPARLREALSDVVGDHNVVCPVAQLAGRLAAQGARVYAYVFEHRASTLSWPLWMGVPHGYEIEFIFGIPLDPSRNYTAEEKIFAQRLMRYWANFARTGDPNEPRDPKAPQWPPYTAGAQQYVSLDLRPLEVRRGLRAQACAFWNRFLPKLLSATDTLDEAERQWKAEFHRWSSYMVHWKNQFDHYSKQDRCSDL
row,SMILES,Potency
1,CC1(C)[C@H](C(=O)O)N2C(=O)C[C@H]2S1(=O)=O,inactive
2,CN(C)C(=O)C1(N2CCCCC2)CCN(CC[C@@]2(c3ccc(Cl)c(Cl)c3)CN(C(=O)c3ccccc3)CCO2)CC1,33.2 µM (active)
3,CCCC(=O)Nc1ccc(OCC(O)CNC(C)C)c(C(C)=O)c1 (stereo not given),inactive
4,CCC(=O)c1cccc(Cl)c1,inactive
5,O=C(/C=C/C=C/c1ccc2c(c1)OCO2)N1CCCCC1,inactive
6,OCC(O)CS (stereo not given),inactive
7,Cc1cnc(C(=O)NCCc2ccc(S(=O)(=O)NC(=O)NC3CCCCC3)cc2)cn1,inactive
8,C=CC(=O)CCCCC,inactive
9,CC(C)(C)Cl,inactive
10,CC1(C)C(O)C(C)(C)C1O (stereo not given),inactive
11,O=C(O)CCCc1c[nH]c2ccccc12,inactive
12,CCOc1ccc2nc(N)sc2c1,inactive
13,CCCCC1(COC(=O)CCC(=O)O)C(=O)N(c2ccccc2)N(c2ccccc2)C1=O,inactive
14,CC[C@]1(O)C[C@@H]2CN(CCc3c([nH]c4ccccc34)[C@@](C(=O)OC)(c3cc4c(cc3OC)N(C)[C@H]3[C@@](O)(C(=O)OC)[C@H](OC(C)=O)[C@]5(CC)C=CCN6CC[C@]43[C@@H]65)C2)C1,inactive
15,CC1=C(C(=O)O)N2C(=O)[C@@H](NC(=O)[C@H](N)c3ccccc3)[C@H]2SC1,inactive
16,Cc1onc(-c2ccccc2Cl)c1C(=O)N[C@@H]1C(=O)N2[C@@H]1SC(C)(C)[C@@H]2C(=O)O,inactive
17,CS(=O)(=O)c1ccc([C@@H](O)[C@@H](CF)NC(=O)C(Cl)Cl)cc1,inactive
18,O=S(=O)(Oc1ccc(Cl)cc1)c1ccccc1,inactive
19,CCN(CC)c1ccc(C=O)c(O)c1,39.9 µM (active)
20,C[C@]12C=CC(=O)C=C1[C@@H](F)C[C@@H]1[C@@H]2[C@@H](O)C[C@@]2(C)[C@H]1CC[C@]2(O)C(=O)CO,inactive

row,SMILES,Potency
1,CCCCC(CC)CO (stereo not given),inactive
2,Cc1occc1S,inactive
3,CC/C(C)=N\O[Si](C)(O/N=C(\C)CC)O/N=C(\C)CC,inactive
4,CC(C)NC[C@@H](O)COc1ccc(CC(N)=O)cc1,inactive
5,COC(=O)C1=C(C)NC(C)=C(C(=O)OC)C1c1ccccc1[N+](=O)[O-],inactive
6,CCCCCCCCCCCSCC(=O)O,inactive
7,NC(=O)c1ccc([N+](=O)[O-])cc1,inactive
8,CC(C)NC(=O)NC(C)C,inactive
9,CC(=O)c1ccc([N+](=O)[O-])cc1,inactive
10,COc1ccc(O)cc1,inactive
11,CC(=O)OCCC(C)C,inactive
12,CC(C)Cc1ccc(CC(=O)O)cc1,inactive
13,O=C(O)CCc1nc(-c2ccccc2)c(-c2ccccc2)o1,inactive
14,CN(C)C(=O)C(CCN1CCC(O)(c2ccc(Cl)cc2)CC1)(c1ccccc1)c1ccccc1,inactive
15,CCN(C(=O)c1cc(C)cc(OC[C@H](C)Nc2ccncc2)c1)C(C)C,12.5 µM (active)
16,CCCCCCCCCO,inactive
17,COc1cc(Cc2cnc(N)nc2N)cc(OC)c1OC,inactive
18,Cc1ccc2c(Cl)cc(Cl)c(O)c2n1,inactive
19,CCn1nc(C(=O)O)c(=O)c2cc3c(cc21)OCO3,inactive
20,CC(C)(C)S,inactive

# Target: Acetylcholinesterase (Homo sapiens) (UniProt P22303)
# Experiment: Acetylcholinesterase (AChE) small molecule antagonists: enzyme-based qHTS assay (AID 1347397); also: nearly all actives have a fitted effect of over 55% in size
# Details: Potency: AChE enzyme activity inhibition; outcome: AChE enzyme activity inhibition; series mostly up to 115 µM
# Procedure, shortened: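 Enzyme inhibition was scored from DTNB-detected thiocholine formed by recombinant human AChE acting on acetylthiocholine. The 30 min compound preincubation and 10 min substrate reaction were both run at room temperature, with DMSO as vehicle control.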
row,SMILES,Potency
1,CC1(C)[C@H](C(=O)O)N2C(=O)C[C@H]2S1(=O)=O,inactive
2,CN(C)C(=O)C1(N2CCCCC2)CCN(CC[C@@]2(c3ccc(Cl)c(Cl)c3)CN(C(=O)c3ccccc3)CCO2)CC1,16.7 µM (active)
3,CCCC(=O)Nc1ccc(OCC(O)CNC(C)C)c(C(C)=O)c1 (stereo not given),inactive
4,CCC(=O)c1cccc(Cl)c1,inactive
5,O=C(/C=C/C=C/c1ccc2c(c1)OCO2)N1CCCCC1,inactive
6,OCC(O)CS (stereo not given),inactive
7,Cc1cnc(C(=O)NCCc2ccc(S(=O)(=O)NC(=O)NC3CCCCC3)cc2)cn1,inactive
8,C=CC(=O)CCCCC,inactive
9,CC(C)(C)Cl,inactive
10,CC1(C)C(O)C(C)(C)C1O (stereo not given),inactive
11,O=C(O)CCCc1c[nH]c2ccccc12,inactive
12,CCOc1ccc2nc(N)sc2c1,inactive
13,CCCCC1(COC(=O)CCC(=O)O)C(=O)N(c2ccccc2)N(c2ccccc2)C1=O,inactive
14,CC[C@]1(O)C[C@@H]2CN(CCc3c([nH]c4ccccc34)[C@@](C(=O)OC)(c3cc4c(cc3OC)N(C)[C@H]3[C@@](O)(C(=O)OC)[C@H](OC(C)=O)[C@]5(CC)C=CCN6CC[C@]43[C@@H]65)C2)C1,inactive
15,CC1=C(C(=O)O)N2C(=O)[C@@H](NC(=O)[C@H](N)c3ccccc3)[C@H]2SC1,inactive
16,Cc1onc(-c2ccccc2Cl)c1C(=O)N[C@@H]1C(=O)N2[C@@H]1SC(C)(C)[C@@H]2C(=O)O,inactive
17,CS(=O)(=O)c1ccc([C@@H](O)[C@@H](CF)NC(=O)C(Cl)Cl)cc1,inactive
18,O=S(=O)(Oc1ccc(Cl)cc1)c1ccccc1,inactive
19,CCN(CC)c1ccc(C=O)c(O)c1,inactive
20,C[C@]12C=CC(=O)C=C1[C@@H](F)C[C@@H]1[C@@H]2[C@@H](O)C[C@@]2(C)[C@H]1CC[C@]2(O)C(=O)CO,inactive

row,SMILES,Potency
1,CCCCC(CC)CO (stereo not given),inactive
2,Cc1occc1S,inactive
3,CC/C(C)=N\O[Si](C)(O/N=C(\C)CC)O/N=C(\C)CC,inactive
4,CC(C)NC[C@@H](O)COc1ccc(CC(N)=O)cc1,inactive
5,COC(=O)C1=C(C)NC(C)=C(C(=O)OC)C1c1ccccc1[N+](=O)[O-],inactive
6,CCCCCCCCCCCSCC(=O)O,inactive
7,NC(=O)c1ccc([N+](=O)[O-])cc1,inactive
8,CC(C)NC(=O)NC(C)C,inactive
9,CC(=O)c1ccc([N+](=O)[O-])cc1,inactive
10,COc1ccc(O)cc1,inactive
11,CC(=O)OCCC(C)C,inactive
12,CC(C)Cc1ccc(CC(=O)O)cc1,inactive
13,O=C(O)CCc1nc(-c2ccccc2)c(-c2ccccc2)o1,inactive
14,CN(C)C(=O)C(CCN1CCC(O)(c2ccc(Cl)cc2)CC1)(c1ccccc1)c1ccccc1,inactive
15,CCN(C(=O)c1cc(C)cc(OC[C@H](C)Nc2ccncc2)c1)C(C)C,22.2 µM (active)
16,CCCCCCCCCO,inactive
17,COc1cc(Cc2cnc(N)nc2N)cc(OC)c1OC,inactive
18,Cc1ccc2c(Cl)cc(Cl)c(O)c2n1,inactive
19,CCn1nc(C(=O)O)c(=O)c2cc3c(cc21)OCO3,inactive
20,CC(C)(C)S,inactive
